Data reported in PubChem BioAssay.
Several values for one entry are separate records, joined by “and”; a condition that tells them apart may be missing. Equal entries are not always repeated. Activity calls are given as the source filed them. Rule as the data show it, unless noted: active = inhibition above about 80%; inactive = the rest.

Columns and labels:
[1] = compounds altering circadian rhythm period length – cell-based, LOPAC library, luminescence reporter (AID 2774; call rule not given here;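 also: values are relative to mean of DMSO wells on each plate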); conditions: circadian reporter cells, at 7 µM, actives lie on both sides
[2] = antimalarial activity against Dd2 strain (AID 2302;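 active = growth inhibition above 50% at the single 2 µM test dose, taken to imply half-maximal potency below 2 µM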;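 also: 0% = DMSO untreated growth and 100% = chloroquine plus artemisinin killed control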); conditions: P. falciparum Dd2 in RBCs, LDH growth readout, 72 h; at 2 µM; stronger effect = higher value
[3] = human hepatoma cell viability loss – ATP luminescence, cytotoxicity control for P. falciparum antimalarial project, primary screen (AID 2303;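 active = inhibition above 50%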;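 also: 0% = DMSO wells and 100% = digitonin-killed cells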); conditions: HepG2 viability, 24-48 h, at 10 µM, stronger effect = higher value
[4] = target: L-lactate dehydrogenase (Plasmodium falciparum (isolate CDC / Honduras)) (UniProt Q27743); test: PfLDH activity inhibition – cell lysate, 3D7 strain, counter-screen for P. falciparum growth inhibition project (AID 2304; call rule not given here;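 also: 0% = vehicle and 100% = reference inhibitor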); conditions: P. falciparum 3D7 crude extract, LDH APAD/NBT absorbance; at 2 µM; stronger effect = higher value
Sequence of L-lactate dehydrogenase (Plasmodium falciparum (isolate CDC / Honduras)) (Q27743 whole entry, looked up): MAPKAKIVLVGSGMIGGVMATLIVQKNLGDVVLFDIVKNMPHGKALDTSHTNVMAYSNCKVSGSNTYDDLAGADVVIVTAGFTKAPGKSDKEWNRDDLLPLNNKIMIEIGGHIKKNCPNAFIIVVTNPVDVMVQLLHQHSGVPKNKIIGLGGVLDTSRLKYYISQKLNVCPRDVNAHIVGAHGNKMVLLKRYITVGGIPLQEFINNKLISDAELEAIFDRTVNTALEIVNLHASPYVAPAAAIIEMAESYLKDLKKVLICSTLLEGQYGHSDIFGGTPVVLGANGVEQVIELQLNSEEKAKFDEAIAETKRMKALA

[5] = inhibition of 3D7 malaria parasite growth – strain 3D7 (AID 2306; call rule not given here;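 also: 0% = DMSO wells and 100% = chloroquine plus artemisinin control wells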); conditions: P. falciparum 3D7 erythrocytic growth, LDH absorbance, 72 h; at 2 µM; stronger effect = higher value
[6] = growth inhibition, single agent or in combination, cell-based, chromothripsis tumors, cisplatin or BGB combos (AID 1671449); conditions: LFS_MB_P medulloblastoma cells;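 also: cells exposed for 96 hours; 0% = vehicle DMSO and 100% = killing by high DMSO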
[7] = growth inhibition, single agent and combos, cell-based, chromothripsis tumors, cisplatin or BGB combos (AID 1671450); conditions: HDN33 neuroblastoma cells, stronger effect = higher value;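 also: cells exposed to compound for four days; 0% = vehicle DMSO and 100% = cell killing by high DMSO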
[8] = growth inhibition, single agents and combos, ICB984, cell-based, cisplatin or BGB combos, synergistic combos for chromothripsis tumors (AID 1671451; call rule not given here;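 also: cells exposed for 96 hours before readout; 0% = vehicle DMSO and 100% = killing by high DMSO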); conditions: ICB984 medulloblastoma cells, drug combinations, stronger effect = higher value
[9] = growth inhibition, single agents and combos, LFS_MB_1R, cell-based, cisplatin or BGB combos, synergistic combos for chromothripsis tumors (AID 1671452); conditions: LFS_MB_1R medulloblastoma cells, stronger effect = higher value;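 also: cells exposed for 96 hours before readout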
[10] = growth inhibition, single agents and combos, HTB85, cell-based, BGB or cisplatin IC20 combos, synergistic combos for chromothripsis tumors (AID 1671453); conditions: HTB85 osteosarcoma cells, drug combinations, stronger effect = higher value;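 also: cells exposed for 96 hours before readout; 0% = vehicle DMSO and 100% = high DMSO killing control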
[11] = growth inhibition, single agents and combos, CRL2098, cell-based, BGB or cisplatin IC20 combos, synergistic combos for chromothripsis tumors (AID 1671454); conditions: CRL2098 osteosarcoma cells, drug combinations, stronger effect = higher value;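 also: cells exposed for 96 h before readout; 0% = vehicle DMSO and 100% = killing by high DMSO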
[12] = growth inhibition, single agents and combos, HD-MB03, cell-based, BGB or cisplatin IC20 combos, synergistic combos for chromothripsis tumors (AID 1671455; in the data active = inhibition above about 83%;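 also: 0% = vehicle DMSO and 100% = high DMSO as cytotoxic control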); conditions: HD-MB03 medulloblastoma cells, stronger effect = higher value
[13] = growth inhibition, single agents and combos, UWB1.289, cell-based, BGB or cisplatin combos, synergistic combos for chromothripsis tumors (AID 1671456); conditions: UWB1.289 ovarian carcinoma cells, stronger effect = higher value;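 also: cells exposed to compound for four days; 0% = vehicle DMSO and 100% = killing by high DMSO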
[14] = growth inhibition, single agents and combos, LFS_MB_2R, cell-based, cisplatin combos, synergistic combos for chromothripsis tumors (AID 1671457); conditions: LFS_MB_2R medulloblastoma cells, stronger effect = higher value;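 also: cells exposed to compound for four days before readout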
[15] = growth inhibition, MDA-MB-436, cell-based, BGB or cisplatin combos, synergistic combos for chromothripsis tumors (AID 1671458; call rule not given here;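 also: cells exposed for 96 hours; 0% = vehicle DMSO and 100% = killing by high DMSO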); conditions: MDA-MB-436 breast carcinoma growth inhibition, drug combinations, stronger effect = higher value
[16] = UWB1.289_BRCA1 ovarian cancer growth, cell-based, BGB or cisplatin combinations (AID 1671459); conditions: UWB1.289 BRCA1 ovarian carcinoma, drug combinations, stronger effect = higher value
[17] = drug combination toxicity in non-malignant astrocytes – cell-based, BGB or cisplatin IC20 combos, cytotoxicity control for chromothriptic childhood tumor combination screen (AID 1671460); conditions: Human astrocytes, viability inhibition, drug combinations, at 0.5 µM, stronger effect = higher value;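 also: cells exposed to compounds for 96 hours before viability readout; 0% = vehicle and 100% = killing control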
[18] = BT084 cell growth, single and combined drugs, ICGC_MB145, cisplatin and BGB IC40 combos (AID 1671461); conditions: BT084 medulloblastoma cells, drug combinations, stronger effect = higher value;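 also: cells exposed to drugs for 96 hours; 0% = vehicle DMSO and 100% = high DMSO full killing control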
[19] = RCMB18 cell growth, single agent and combined, cisplatin and BGB IC40 combos (AID 1671462); conditions: RCMB18 medulloblastoma cells, stronger effect = higher value;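 also: cells exposed to compound for four days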
[20] = CRL1545 cell growth, single agent and combined, cisplatin and BGB IC20 combos (AID 1671464); conditions: CRL1545 osteosarcoma cells, stronger effect = higher value;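 also: cells exposed to compound for 96 hours before readout; 0% = vehicle DMSO and 100% = high DMSO killing control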
[21] = measured here: combination with BGB IC40, at 0.05 µM
[22] = measured here: with BGB IC20 combination, at 0.5 µM
[23] = measured here: with cisplatin IC20 combination, at 0.5 µM
[24] = measured here: combination with cisplatin, at 0.5 µM
[25] = measured here: combination with cisplatin, at 5 µM

CC[C@@H]1/C=C/C=C/C[C@H](C)[C@@H](O)[C@](C)(O)C(=O)[C@H](C)[C@@H](O)[C@H](C)C(=O)[C@H](C)[C@@H](O)[C@H](C)/C=C/C(=O)O[C@H]2[C@@H](C)[C@@H](CC1)O[C@@]1(CC[C@@H](C)[C@@H](CC(C)O)O1)[C@@H]2C (stereo partly specified)
period change [1]: -1.77 h (inactive)

C[C@]12CC[C@H](OS(=O)(=O)O)CC1=CC[C@@H]1[C@@H]2CC[C@]2(C)C(=O)CC[C@@H]12
period change [1]: -0.035 h (inactive)

CC1=C[C@@H]2c3cccc4[nH]cc(c34)C[C@H]2N(C)C1
period change [1]: 0.28 h (inactive)

CP(=O)(O)CCCN
period change [1]: -0.005 h (inactive)

COC(=O)c1ccc(CC(C)NCC(O)c2cccc(C(F)(F)F)c2)cc1 (stereo unspecified)
growth inhibition [2]: 87% (active) and 73% (active) | inhibition [3]: -8% (inactive) and -9% (inactive) | inhibition [4]: -4% (inactive) and -1% (inactive) | growth inhibition [5]: 97% (active) and 94% (active)

O=c1[nH]c(=O)n(C2OC(CO)C(O)C2O)cc1F (stereo unspecified)
inhibition ([6]; at 0.5 µM, stronger effect = higher value): -2.55% (inactive) | inhibition ([6]; measured here: combination with BGB IC20, at 0.005 µM): -22.7% | inhibition ([6]; measured here: combination with BGB IC40, at 0.005 µM): -24.2% | inhibition [6, 21]: -0.747% | inhibition ([6]; measured here: combination with cisplatin, at 0.5 µM, stronger effect = higher value): -21.6% | inhibition ([6]; measured here: combination with cisplatin, at 5 µM, stronger effect = higher value): 22.1% | inhibition ([7]; BGB combo, at 5 µM): 98.3% | inhibition ([7]; at 0.5 µM): 71.5% (inactive) | inhibition ([7]; cisplatin combo, at 5 µM): 97.9% | inhibition [7, 22]: 69.4% | inhibition [7, 23]: 68.6% | inhibition ([7]; single agent, at 5 µM): 98.1% | inhibition ([8]; BGB IC20 combo, at 0.005 µM): 26.6% | inhibition ([8]; BGB IC40 combo, at 0.005 µM): 32% | inhibition ([8]; BGB IC40 combo, at 0.05 µM): 86.4% | inhibition ([8]; at 0.5 µM): -9.47% (inactive) | inhibition ([8]; cisplatin combo, at 0.05 µM): 86.4% | inhibition ([8]; cisplatin combo, at 0.5 µM): -24.4% | inhibition ([8]; cisplatin combo, at 5 µM): -10.9% | inhibition ([8]; measured here: 5 uM single agent, at 5 µM): -6.81% | inhibition ([9]; at 0.5 µM): -13.3% (inactive) | inhibition [9, 21]: -3.21% | inhibition [9, 24]: -2.35% | inhibition [9, 25]: 44.8% | inhibition ([10]; at 0.5 µM): 22% (inactive) | inhibition ([10]; measured here: with BGB IC20, at 0.5 µM): -3.46% | inhibition ([10]; measured here: with BGB IC20, at 5 µM): 59.1% | inhibition ([10]; measured here: with cisplatin IC20, at 0.5 µM): 26.3% | inhibition ([10]; measured here: with cisplatin IC20, at 5 µM): 57.2% | inhibition ([10]; single agent, at 5 µM): 76.2% | inhibition ([11]; at 0.5 µM): -23.1% (inactive) | inhibition ([11]; measured here: combination with BGB at IC20, at 0.5 µM): -14.1% | inhibition ([11]; measured here: combination with cisplatin at IC20, at 0.5 µM): -20.6% | inhibition ([12]; at 0.5 µM): 66.9% (inactive) | inhibition ([12]; measured here: combo with BGB at IC20, at 0.5 µM): 71.1% | inhibition ([12]; measured here: combo with cisplatin at IC20, at 0.5 µM): 54% | inhibition ([13]; at 0.5 µM): 33.5% (inactive) | inhibition ([13]; measured here: inhibition with BGB combination, at 0.05 µM): -10.9% | inhibition ([13]; measured here: inhibition with cisplatin combination, at 0.05 µM): 10.1% | inhibition ([14]; at 0.5 µM): -12.7% (inactive) | inhibition [14, 24]: -4.31% | inhibition [14, 25]: 6.83% | inhibition ([15]; at 0.5 µM): 45.1% (inactive) | inhibition ([15]; measured here: BGB combination, at 0.5 µM): 27.6% | inhibition ([15]; measured here: BGB combination, at 5 µM): 83.1% | inhibition ([15]; measured here: cisplatin combination, at 0.5 µM): 39.9% | inhibition ([15]; measured here: cisplatin combination, at 5 µM): 86.1% | inhibition ([16]; BGB combination, concentration series, at 5 µM): 110% | inhibition ([16]; at 0.5 µM): 40.6% (inactive) | inhibition ([16]; cisplatin combination, concentration series, at 5 µM): 118% | inhibition [17]: 57.3% (inactive) | inhibition ([17]; measured here: combo with BGB IC20): 56.2% | inhibition ([17]; measured here: combo with cisplatin IC20): 38.9% | inhibition ([18]; at 0.5 µM): -22.9% (inactive) | inhibition ([18]; cisplatin combination, at 0.5 µM): -18.4% | inhibition ([18]; cisplatin combination, at 5 µM): -1.49% | inhibition ([18]; measured here: BGB IC40 combination 0.05 uM, at 0.05 µM): 2.24% | inhibition ([18]; single agent, at 5 µM): 11.9% | inhibition ([19]; at 0.5 µM): 33.4% (inactive) | inhibition ([19]; cisplatin combo, at 5 µM): 75.4% | inhibition ([19]; measured here: BGB IC40 combination, at 0.05 µM): 14.4% | inhibition [19, 24]: 45.3% | inhibition ([19]; single agent, at 5 µM): 63.7% | inhibition ([20]; at 0.5 µM): 82.5% (active) | inhibition [20, 22]: 77.3% | inhibition [20, 23]: 85.1% | inhibition ([20]; single agent, at 0.05 µM): 57.8% | inhibition ([20]; single agent, at 5 µM): 99.7%
